# Data as given in the supplement of paper PMC12494721.
# Structures can show the parent of a compound that is named as a salt. Unmarked numbers belong to inactive results.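 Rule for the calls: for the amine columns active = adjusted P below 0.05 in both replicates with a change the same way and a mean fold change under 0.8 or over 1.25; inactive = the rest.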
# Tested on: Klebsiella aerogenes DSM 30053
# Test: fold change of Cadaverine concentration vs plate DMSO controls (fold change (ratio)); higher = more amine produced, active = hit call of the paper (significant change in both replicates, either direction)
# Conditions: incubation time: 27 h, anaerobic, 37 °C
# Method in brief: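 Using LC–triple-quadrupole MS with dynamic MRM, amines were quantified against external calibration curves and corrected for drift within each batch. Samples were whole anaerobic mGAM cultures of four gut strains, grown 27 h at 37 °C from OD 0.1 before 1:1 dilution, extracted with cold acetonitrile/methanol containing 0.1% formic acid and centrifuged. Compounds were present at 20 µM final (sweeteners at 50 µM final). The numbers are fold changes versus plate DMSO controls, each the mean of 2 biological replicates.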
row,Compound,fold change of Cadaverine concentration
1,COc1ccc(CC(C)NCC(O)c2ccc(O)c(NC=O)c2)cc1 (centres undefined) [Formoterol fumarate] (20 µM),1.09
2,CCN(CC)CCc1nc(-c2ccccc2)no1 [Oxolamine citrate salt] (20 µM),0.987
3,O=C(O)c1cc(-c2ccc(F)cc2F)ccc1O [Diflunisal] (20 µM),0.994
4,NC(=O)NC1NC(=O)NC1=O (centres undefined) [Allantoin] (20 µM),1.02
5,CN1CCCN=C1/C=C/c1cccs1 [Pyrantel tartrate] (20 µM),1.02
6,CCN1CCN(c2cc3c(cc2F)c(=O)c(C(=O)O)cn3C2CC2)CC1 [Enrofloxacin] (20 µM),0.938
7,CCCNC(C)C(=O)Nc1c(C)csc1C(=O)OC (centres undefined) [Articaine hydrochloride] (20 µM),1.01
8,CCN(CC)CC(=O)Nc1c(C)cccc1C [Lidocaine hydrochloride] (20 µM),0.988
9,CCn1cc(C(=O)O)c(=O)c2cc(F)c(N3CCNC(C)C3)c(F)c21 (centres undefined) [Lomefloxacin hydrochloride] (20 µM),0.981
10,C[C@]12CCC(=O)C=C1CC[C@@H]1[C@@H]2C(=O)C[C@@]2(C)[C@H]1CC[C@]2(O)C(=O)CO [Cortisone] (20 µM),1.01
11,CCN(CC)CCNC(=O)c1cc(Cl)c(N)cc1OC [Metoclopramide monohydrochloride] (20 µM),0.998
12,C[C@@H](CN1CC(=O)NC(=O)C1)N1CC(=O)NC(=O)C1 [Dexrazoxane hydrochloride] (20 µM),1.01
13,CCOc1ccc(NC(C)=O)cc1 [Phenacetin] (20 µM),1.01
14,CC(C)C(=O)Nc1ccc([N+](=O)[O-])c(C(F)(F)F)c1 [Flutamide] (20 µM),0.981
15,Cc1ccc2c([nH]c(=O)c3c(=O)cc(C(=O)OCCC(C)C)oc32)c1C [Repirinast] (20 µM),0.998
16,CCCCc1oc2ccccc2c1C(=O)c1cc(I)c(OCCN(CC)CC)c(I)c1 [Amiodarone hydrochloride] (20 µM),0.985
17,NCc1ccc(S(N)(=O)=O)cc1 [Mafenide hydrochloride] (20 µM),0.987
18,CC[C@@H](CO)NCCN[C@@H](CC)CO [Ethambutol dihydrochloride] (20 µM),1.01
19,Nc1c2ccccc2nc2ccccc12 [Aminacrine] (20 µM),0.964
20,CC(C(=O)O)c1cccc(C(=O)c2ccccc2)c1 (centres undefined) [Ketoprofen] (20 µM),0.995

row,Compound,fold change of Cadaverine concentration
1,CCOC(=O)[C@H](CCc1ccccc1)N[C@H]1CS[C@H](c2cccs2)CN(CC(=O)O)C1=O [Temocapril hydrochloride] (20 µM),1.01
2,CC(COc1ccccc1)N(CCCl)Cc1ccccc1 (centres undefined) [Phenoxybenzamine hydrochloride] (20 µM),0.985
3,CC1(C)OC(=O)NC1=O [Dimethadione] (20 µM),0.992
4,c1cnc(N2CCN(Cc3ccc4c(c3)OCO4)CC2)nc1 [Piribedil] (20 µM),0.996
5,O=c1[nH]c(=O)n(C2CCCO2)cc1F (centres undefined) [Tegafur] (20 µM),1.01
6,Nc1ccc(S(=O)(=O)Nc2ncccn2)cc1 [Sulfadiazine] (20 µM),1.01
7,Cc1onc(-c2c(Cl)cccc2Cl)c1C(=O)N[C@@H]1C(=O)N2[C@@H]1SC(C)(C)[C@@H]2C(=O)O [Dicloxacillin sodium salt hydrate] (20 µM),0.994
8,CN(C)CCC=C1c2ccccc2C=Cc2ccccc21 [Cyclobenzaprine hydrochloride] (20 µM),0.985
9,C#C[C@]1(O)CC[C@H]2[C@@H]3CCc4cc(O)ccc4[C@H]3CC[C@@]21C [Ethinylestradiol] (20 µM),1.01
10,CN1CC(O)c2cc(N=NC(N)=O)c(O)cc21 (centres undefined) [Carbazochrome] (20 µM),1.07
11,C[C@@H](O[C@H]1OCCN(Cc2n[nH]c(=O)[nH]2)[C@H]1c1ccc(F)cc1)c1cc(C(F)(F)F)cc(C(F)(F)F)c1 [Aprepitant] (20 µM),0.993
12,CCOC(=O)c1c(N)sc2c1CCN(Cc1ccccc1)C2 [Tinoridine hydrochloride] (20 µM),0.976
13,C/C(=C1\CCOC(=O)S1)N(C=O)Cc1cnc(C)nc1N [Cycotiamine] (20 µM),0.999
14,CCN1CCN(C(=O)N[C@@H](C(=O)N[C@@H]2C(=O)N3[C@@H]2SC(C)(C)[C@@H]3C(=O)O)c2ccccc2)C(=O)C1=O [Piperacillin sodium salt] (20 µM),1.03
15,CN1CCN2c3ccccc3Cc3ccccc3C2C1 (centres undefined) [Mianserine hydrochloride] (20 µM),0.999
16,O=C(Oc1cccc2cccnc12)c1ccccc1 [Benzoxiquine] (20 µM),1.01
17,Cc1cc(=O)n(-c2ccccc2)n1C [Antipyrine] (20 µM),0.999
18,O=C1c2cccc(O)c2C(=O)c2c(O)cccc21 [Danthron] (20 µM),1.01
19,Cc1c(Nc2ncccc2C(=O)O)cccc1C(F)(F)F [Flunixin meglumine] (20 µM),1
